Drawing on PubChem BioAssay (NCATS), this text covers Potency and IC50 (viability decrease) for 36 compounds.

Assay [1] can be described thus: qHTS Screen of the MIPE 4.0 Collection Against Ewings Sarcoma (TC32) (AID 1259256). Also: nearly all actives have a fitted effect of over 45% in size. Also: potency is read from the fitted curve at half-maximal effect. In outline:
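Compound titrations go onto adherent log-phase cells 4 h after seeding, incubate 48 h at 37C, then CellTiter-Glo luminescence reports viability relative to DMSO and cell-free controls.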

A short description of assay [2]: qHTS assay to identify small molecule inhibitors of chordoma cells - UCH-1 (AID 1259355). Also: nearly all actives have a fitted effect of over 55% in size. Also: potency is read from the fitted curve at half-maximal effect; series mostly up to about 46 µM. An outline of the steps:
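Luminescent ATP read-out (CellTiter-Glo, 30min at room temperature) measured viability of UCH-1 cells exposed for 48hr to test drugs at 15 concentrations, co-dosed with a five-agent combination of auranofin, camptothecin, doxorubicin, rubitecan and topotecan.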

Assay [3] is described as follows: qHTS assay to identify small molecule inhibitors of chordoma cells - UCH-2 (AID 1259356). Also: series mostly up to about 46 µM.
A short description of assay [4]: P-glycoprotein substrates identified in KB-3-1 adenocarcinoma cell line, qHTS therapeutic library screen (AID 1346986). Also: nearly all actives have a fitted effect of over 60% in size.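 Also: potency is read from the fitted curve at half-maximal effect; potency is for cytotoxicity meaning loss of cell viability.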 An outline of the steps:
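Resistance attributable to P-gp was assessed by comparing AC50 in KB-8-5-11 with parental KB-3-1 and by tariquidar reversal. Cells were exposed 72 h and viability read by CellTiter-Glo.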

A short description of assay [5]: Identifying Small Molecule Inhibitors of Pancreatic Cancer Stem Cells (A2780, Spheroid) (AID 1259357).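 Also: spheroids pre-formed over 14 days in stem cell medium on hydrogel; compound exposure lasted 48 h before the ATP luminescence read.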 The following applies: Potency: A2780 spheroid viability. An outline of the steps:
(§1)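 Pre-formed 14-day tumor spheroids or adherent cells dosed and incubated 48 h, 37C, 5% CO2. Viability assessed by CellTiter-Glo.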

Assay [6] is described as follows: Identifying Small Molecule Inhibitors of Pancreatic Cancer Stem Cells (SN12C, Adherent) (AID 1259358).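 Also: cell survival measured after 48 h of compound exposure.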 Also: potency is read from the fitted curve at half-maximal effect. In outline:
(§2)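 Viability is scored by CellTiter-Glo luminescence 48 h after dosing, expressed as percent activity against vehicle and no-cell references. Spheroid formats rely on cells cultured 14 days in stem cell media beforehand.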

Assay [7] can be described thus: Identifying Small Molecule Inhibitors of Pancreatic Cancer Stem Cells (A278, Adherent) (AID 1259361).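 Also: viability read after 48 h compound exposure; nearly all actives have a fitted effect of over 35% in size.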 An outline of the steps:
as §2

Assay [8] in a line: Identifying Small Molecule Inhibitors of Pancreatic Cancer Stem Cells (SN12C, Spheroid) (AID 1259360). The following applies: Potency: SN12C spheroid viability. An outline of the steps: as §1
Assay [9] is described as follows: Identifying Small Molecule Inhibitors of Pancreatic Cancer Stem Cells (Panc1, Adherent) (AID 1259362).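 Also: compound exposure lasted 48 h before the viability read.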 As to conditions: Potency: viability. In outline: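 After a 4 h attachment period, compounds were pinned into wells and cultures held 48 h under standard incubator conditions. Viability was then measured as CellTiter-Glo luminescence following 10 min at room temperature.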

Molecules are shown by their SMILES. Records with an inconclusive call do not appear. A number with no mark means an inactive call. Active and inactive are the calls of the source. Calls follow the shape of the dose curve; as a rule, active = well fitted curve in the direction sought with a large enough effect; inconclusive = small, poorly fitted or top-dose-only effect, or another doubt; inactive = no such curve, though single readings can be large; an effect the other way counts as inactive or inconclusive.

Take `Nc1ccn([C@@H]2O[C@H](CO)[C@@H](O)C2O)c(=O)n1` (some centres undefined): the Potency result in assay [1], in [2], in assay [3] and in assay [4] was “inactive” in each case.

As to `Oc1ccc(OCc2ccccc2)cc1`, the Potency in assay [1] is 4.18 µM (active). Besides, the Potency result in assay [2], in assay [3] and in assay [4] was “inactive” in each case.

Take `O=C(O)c1cn(-c2ccc(F)cc2)c2cc(N3CCNCC3)c(F)cc2c1=O`: the Potency result in assay [1], in assay [2] and in [3] was “inactive” throughout.

For `O=C(NC(Cc1cc(=O)[nH]c2ccccc12)C(=O)O)c1ccc(Cl)cc1` (centres undefined), the Potency entry in assay [1], in assay [2], in assay [3] and in assay [4] was “inactive” each time.

With `CC(=O)N1CCN(c2ccc(OC[C@H]3CO[C@](Cn4ccnc4)(c4ccc(Cl)cc4Cl)O3)cc2)CC1`, the Potency entry in assay [2] and in assay [3] was “inactive” throughout.

Regarding `CC[C@]1(O)C[C@H]2CN(CCc3c([nH]c4ccccc34)[C@@](C(=O)OC)(c3cc4c(cc3OC)N(C=O)[C@H]3[C@@](O)(C(=O)OC)[C@H](OC(C)=O)[C@]5(CC)C=CCN6CC[C@]43[C@@H]65)C2)C1`, the Potency in [2] is 0.224 µM (active). Moreover, the Potency result in assay [3] is “inactive”.

For `CCC[C@@H]1C[C@@H](C(=O)N[C@@H]([C@H]2O[C@H](SC)[C@H](O)[C@@H](O)[C@H]2O)[C@@H](C)O)N(C)C1`, the Potency entry in assay [1] and in [3] was “inactive” in each case.

Turning to `CCCOc1ccc2nc(NC(=O)OC)[nH]c2c1`, the Potency result in [1] and in assay [3] was “inactive” in each case. Besides, the Potency in [4] is 0.291 µM (active).

As to `CCCCC(CC)COC(=O)C(C#N)=C(c1ccccc1)c1ccccc1` (centres undefined), the Potency entry in [1], in assay [2], in [3] and in assay [4] was “inactive” each time.

For `CCC(C)(Oc1ccc(C2(c3ccc(OC(C)(CC)C(=O)O)cc3)CCCCC2)cc1)C(=O)O` (centres undefined), the Potency result in assay [1], in assay [2], in assay [3] and in [4] was “inactive” in each case.

In the case of `CC1=C(C(=O)O)N2C(=O)[C@@H](NC(=O)[C@H](N)C3=CCC=CC3)[C@H]2SC1`, the Potency result in [1] and in assay [4] was “inactive” throughout.

On to `CCCCc1ccc2nc(NC(=O)OC)[nH]c2c1`, for which the Potency entry in assay [1] and in [3] was “inactive” each time.

Consider `Cc1cccc(-c2[nH]ncc2-c2ccc3ncccc3n2)n1`, for which the Potency result in assay [1], in assay [5] and in assay [6] was “inactive” in each case. For the same compound, in assay [7], the IC50 (viability decrease) result is “inactive”.

With `CC(C)[C@H](N)C(=O)OCCOCn1cnc2c(=O)[nH]c(N)nc21`, the Potency result in assay [1], in [2], in [3] and in assay [4] was “inactive” throughout.

Regarding `Cc1cc2c(s1)Nc1ccccc1N=C2N1CCN(C)CC1`, the Potency entry in assay [1], in assay [2], in [3] and in assay [4] was “inactive” each time.

Take `C[C@@H](N)C1CCC(C(=O)Nc2ccncc2)CC1` (some centres undefined): the Potency result in [1], in assay [6] and in assay [8] was “inactive” throughout. Also, in [7], the IC50 (viability decrease) entry was “inactive”.

On to `O=P(O)(O)C(O)(Cn1ccnc1)P(=O)(O)O`, for which the Potency result in assay [1], in assay [2] and in assay [3] was “inactive” each time.

For `CC(C)c1ccc2oc3nc(N)c(C(=O)O)cc3c(=O)c2c1`, the Potency result in assay [1], in [2], in assay [3] and in assay [4] was “inactive” throughout.

Turning to `COc1c2occc2cc2ccc(=O)oc12`, the Potency in [1] was 3.32 µM (active). The Potency entry in assay [2] and in [3] was “inactive” throughout.

Consider `Cc1ncc([N+](=O)[O-])n1CC(C)O` (centres undefined), for which the Potency result in assay [2] and in assay [3] was “inactive” each time.

With `CCOC(=O)C(C)Oc1cccc2c(=O)n(CC(=O)Nc3ccc4c(c3)OCCO4)ccc12` (centres undefined), in assay [1], the Potency was 3.32 µM (active). Also, the Potency entry in assay [6], in assay [8] and in assay [4] was “inactive” throughout.

For the compound `c1cnc2cc3c(cc2n1)C1CNCC3C1`, the Potency result in assay [1] and in assay [4] was “inactive” in each case.

On to `COc1ccc2cc([C@H](C)C(=O)O)ccc2c1`, for which the Potency result in [1], in assay [2] and in assay [3] was “inactive” each time.

For `Nc1nc(Cl)nc2c1ncn2[C@H]1C[C@H](O)[C@@H](CO)O1`, in assay [1], the Potency was 0.296 µM (active). In addition, the Potency result in assay [2] and in [3] was “inactive” throughout. The IC50 (viability decrease) in [7] was 0.0959 µM (active).

In the case of `Cc1cc2cc3c(C)cc(=O)oc3c(C)c2o1`, in assay [1], the Potency was 16.6 µM (active). Besides, the Potency entry in assay [2], in assay [3] and in [4] was “inactive” each time.

Consider `COc1c(O)cc2c(c1O)[C@@H]1O[C@H](CO)[C@@H](O)[C@H](O)[C@H]1OC2=O`, for which the Potency entry in assay [1], in assay [2] and in assay [3] was “inactive” throughout.

For `Cc1nccn1CC1CCc2c(c3ccccc3n2C)C1=O` (centres undefined), the Potency in assay [1] was 13.2 µM (active). Besides, in [4], the Potency entry was “inactive”.

Regarding `Nc1cccc2c1CN(C1CCC(=O)NC1=O)C2=O` (centres undefined), the Potency result in [6] and in assay [8] was “inactive” each time.

As to `CNC[C@H](O)c1ccc(O)c(O)c1`, the Potency result in assay [3] is “inactive”.

For the compound `CCCCN(CCCC)CCC(O)c1cc2c(Cl)cc(Cl)cc2c2cc(C(F)(F)F)ccc12` (centres undefined), the Potency entry in assay [3] is “inactive”.

Regarding `CC1Cc2ccccc2N1NC(=O)c1ccc(Cl)c(S(N)(=O)=O)c1` (centres undefined), in assay [3], the Potency entry is “inactive”.

On to `Cc1ccc(S(=O)(=O)NC(=O)NN2CC3CCCC3C2)cc1` (centres undefined), for which, in [3], the Potency entry is “inactive”.

As to `COc1cc(Nc2c(C#N)cnc3cc(OCCCN4CCN(C)CC4)c(OC)cc23)c(Cl)cc1Cl`, the Potency in assay [6] was 26.4 µM (active); in assay [4], 18.4 µM (active). Besides, the IC50 (viability decrease) in assay [7] was 23.5 µM (active).

Regarding `O=c1ccc2ccc(O)c(O)c2o1`, the Potency result in assay [4] is “inactive”.

Turning to `Cc1ccc(NC(=O)c2ccc(CN3CCN(C)CC3)cc2)cc1Nc1nccc(-c2cccnc2)n1`, the Potency entry in assay [2], in assay [3], in [6], in assay [8] and in assay [9] was “inactive” each time.

`CN(c1nccc(=O)[nH]1)C1CCN(c2nc3ccccc3n2Cc2ccc(F)cc2)CC1`: the Potency result in [2], in assay [3] and in [4] was “inactive” each time.
